Assay outcomes from PubChem.
LGR2 antag – inhibitors of bursicon-induced LGR2 CRE-luciferase signal, primary screen, cell-based, HEK293, CRE-luciferase reporter, bursicon stimulation; AID 720647, 2013; hit rate 0.35% among 380,000; inhibition, % at 9.99 µM; Drosophila bursicon receptor LGR2 (rickets); bursicon-stimulated, 4 h;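 active = drop in luminescence signal, shown as inhibition above about 50% in the replicate tests, limit read from the data, passing the limit was not always enough; inconclusive = probably only some replicates passing the limit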;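 also: agonist challenge used bursicon conditioned medium at about half maximal strength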
HSF1 inhib – HSF1 inhibitors in luciferase reporter cells, primary screen, cell-based, NIH3T3, luminescence | NIH3T3-HGL HSE-luciferase, MG132-induced, luminescence 8 h; stronger effect = lower value | activity change, negative = inhibition, % at 7.5 µM (by protocol) | hit rate 0.77% among 300,000 | AID 2098, 2009;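 active = more than half of replicate wells show activity change below -50%, luminescence cut by over half; inconclusive = some wells, but at most half, below -50%; inactive = no replicate well below -50%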;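 also: luciferase reports HSF-1 transcriptional activity via heat shock element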
TROY NFkB inh – inhibitors of TROY-driven NF-kB signaling, primary screen, Q293 LMP1-TROYcd cells, NF-kB luciferase, uHTS; hit rate 0.98% among 360,000; inhibition, % at 10 µM; Q293 LMP1-TROYcd NF-kB luciferase reporter, 4 h; AID 1347056, 2019;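 active = compounds whose plate-normalised and pattern-corrected inhibition of the luciferase reporter signal at the single screening dose is 50% or more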
HSF-1 act – HSF-1 activators, primary screen, NIH3T3-HGL cells, MG132 stress, luminescence, single point | NIH3T3-HGL HSF-1 luciferase reporter, 8 h; 100% = twice DMSO control signal | activation, % at 9 µM | hit rate 1.7% among 300,000;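 active = mean replicate activation of at least 50% with a set share of replicates each reaching 50%; inconclusive = only one of those two conditions met; inactive = mean below 50% and too few replicates reaching it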
TWEAK-Fn14 inh – inhibitors of TWEAK-Fn14 signaling, primary screen, luciferase reporter cells, uHTS; TWEAK-stimulated Fn14 reporter cells, luciferase luminescence, 8 h; inhibition, % at 10 µM; hit rate 2% among 360,000; in the data active = inhibition above about 50%
EBV LMP1 NFkB – EBV LMP1-driven NF-kappaB luciferase reporter inhibitors, primary screen, cell-based, luminescence, single point; hit rate 0.69% among 350,000; AID 504558, 2011; LMP1-induced NF-kappaB luciferase reporter cells; inhibition, % at 12.5 µM; in the data active = inhibition above about 41%; inconclusive = no clear call, values can overlap the other calls
Of the large screens only hits and unclear results are named; the others gave an inactive call; ! = a repeat was not active. A selection: hits, their analogues and other compounds. The true share with any hit is near 3.6%.

CCCc1nc2ccc(NC(=O)c3cccs3)cc2c(=O)n1Cc1ccc(Cl)cc1	none
CCC1=[N+](CC(=O)c2ccc(C)cc2)CCn2cccc21	HSF-1 act 51 (no result: LGR2 antag)
NNC(=O)c1cccc(COc2ccccc2Br)c1	none (no result: LGR2 antag)
CCN(C(=O)c1cc2c(=O)[nH]c3ccc(C)cc3c2s1)c1ccccc1C	none
Cc1ccc(-c2ccc3c(c2)O[C@H](CN(C)C(=O)C2CCCCC2)[C@@H](C)CN([C@@H](C)CO)S3(=O)=O)cc1	none (no result: HSF1 inhib, TROY NFkB inh, HSF-1 act, TWEAK-Fn14 inh, EBV LMP1 NFkB)
O=C(NCCNC(=O)c1ccco1)c1ccc(F)cc1	none
C=CCNc1nnnc2c1sc1nc(N3CCOCC3)c3c(c12)CCCC3	HSF1 inhib -68
COc1ccc(/C=N/n2c(C)nc3ccccc3c2=O)cc1	none
C[C@H](CO)N1C[C@H](C)[C@H](CN(C)Cc2cccc(C(F)(F)F)c2)Oc2ncc(-c3cc4ccccc4o3)cc2C1=O	none (no result: HSF1 inhib, TROY NFkB inh, HSF-1 act, TWEAK-Fn14 inh, EBV LMP1 NFkB)
O=C(C[C@H]1CC[C@H]2[C@@H](COC[C@@H](O)CN2Cc2nccs2)O1)NCc1ccc(Oc2ccccc2)cc1	none (no result: HSF1 inhib, TROY NFkB inh, HSF-1 act, TWEAK-Fn14 inh, EBV LMP1 NFkB)
COCC(=O)Nc1ccc2c(c1)[C@H]1C[C@@H](CC(=O)NCc3ccc(OC)cc3)O[C@H](CO)[C@H]1O2	none (no result: HSF1 inhib, TROY NFkB inh, HSF-1 act, TWEAK-Fn14 inh, EBV LMP1 NFkB)
O=C(COC(=O)C1C2CC3OC(=O)C1C3C2)Nc1cccc(Cl)c1 (stereo unspecified)	HSF1 inhib -63.7
CCCC#Cc1ccc2c(c1)O[C@@H](CN(C)C(=O)c1ccccc1)[C@@H](C)CN([C@H](C)CO)S2(=O)=O	none (no result: HSF1 inhib, TROY NFkB inh, HSF-1 act, TWEAK-Fn14 inh, EBV LMP1 NFkB)
CCOC(=O)c1cccc(NC(=O)/C=C/c2ccc([N+](=O)[O-])cc2)c1	TROY NFkB inh 56.6, TWEAK-Fn14 inh 78.6
Cc1ccc(O)c(C(=O)c2cnc3c(c2)COc2ccccc2-3)c1	TWEAK-Fn14 inh 63 (no result: LGR2 antag)
COCC(=O)N1[C@H](CO)[C@@H](c2ccc(-c3cccc(OC)c3)cc2)C12CN(C(C)=O)C2	none (no result: HSF1 inhib, TROY NFkB inh, HSF-1 act, TWEAK-Fn14 inh, EBV LMP1 NFkB)
Cc1cc(SCc2cccc([N+](=O)[O-])c2)nc(=O)[nH]1	none
Cc1cccc(NC(=S)N2CCN(C(=O)c3ccco3)CC2)c1C	HSF-1 act 61
c1ccc2sc(Nc3nc4cc5c(cc4s3)OCO5)nc2c1	HSF-1 act 75.7
Nc1nc(NCc2ccco2)nc(N2CCCCCC2)c1[N+](=O)[O-]	none
O=C(C[C@@H]1CC[C@@H]2[C@H](COC[C@H](O)CN2S(=O)(=O)c2ccccc2Cl)O1)NCc1ccccc1Cl	none (no result: HSF1 inhib, TROY NFkB inh, HSF-1 act, TWEAK-Fn14 inh, EBV LMP1 NFkB)
COc1cc(/C=N/N2CCN(C3c4ccccc4-c4ccccc43)CC2)cc(OC)c1OC	HSF-1 act 103
COc1ccc(-c2csc(N3CCN(c4cc(C)nc5ccccc45)CC3)n2)cc1OC	TWEAK-Fn14 inh 52 (no result: LGR2 antag)
CN1C(=O)c2cc(NC(=O)C3CC3)ccc2OC[C@H]2O[C@@H](CC(=O)NC3CCC3)CC[C@H]21	none (no result: HSF1 inhib, TROY NFkB inh, HSF-1 act, TWEAK-Fn14 inh, EBV LMP1 NFkB)
Cc1ccc(-c2nc3cnccn3c2Nc2c(C)cccc2C)o1	HSF1 inhib -82
CSc1ccc(/C=N/NC(=O)c2ccc(C)c(C)c2)cc1	none
O=C(c1ccc([N+](=O)[O-])cc1)N1CCN(Cc2ccccc2)CC1	EBV LMP1 NFkB 59
CN1C(=O)c2cc(NC(=O)C3CCCCC3)ccc2OC[C@@H]2O[C@@H](CC(=O)NC3CCCC3)CC[C@@H]21	none (no result: HSF1 inhib, TROY NFkB inh, HSF-1 act, TWEAK-Fn14 inh, EBV LMP1 NFkB)
CCC1(c2ccccc2)NC(=O)N(CC(=O)NCc2ccccc2OC)C1=O (stereo unspecified)	HSF-1 act 107
O=[N+]([O-])c1ccc(O)c(/C=N/NC(=S)Nc2ccc(Cl)cc2Cl)c1	TWEAK-Fn14 inh 71
O=C1CC(c2ccccc2)=NO1	none (no result: HSF1 inhib, HSF-1 act)
Cc1oc(-c2cccc3ccccc23)nc1CN1CCN(c2ncnc3ccccc23)CC1	TWEAK-Fn14 inh 68.8
CCOC(=O)C1=C(c2ccccc2)NC(SCC(=O)Nc2ccccc2C)=C(C#N)C1c1ccco1 (stereo unspecified)	TWEAK-Fn14 inh 51 (no result: LGR2 antag)
CCn1cc([N+](=O)[O-])c(C(=O)Nc2ccn(Cc3ccccc3)n2)n1	none
Cc1ccc(-c2nnc(Nc3ccccc3)o2)cc1	LGR2 antag 90, TROY NFkB inh 66, TWEAK-Fn14 inh 94
C/C=C/c1ccc2c(c1)O[C@@H](CN(C)C(=O)NCCC)[C@@H](C)CN([C@H](C)CO)S2(=O)=O	none (no result: HSF1 inhib, TROY NFkB inh, HSF-1 act, TWEAK-Fn14 inh, EBV LMP1 NFkB)
O=C(Cc1cccs1)N1CCN=C1SCc1cccc(F)c1	TWEAK-Fn14 inh 81
N#CC(C#N)=C1C=CC=CN1/C(=C\c1ccco1)C(=O)c1ccc(Br)cc1	TROY NFkB inh 78, TWEAK-Fn14 inh 92 (no result: HSF1 inhib, HSF-1 act)
Cc1ccc(/C=N/NC(=O)c2c[nH]c3ccccc23)s1	none (no result: LGR2 antag)
COCCNC(=O)C[C@H]1CC[C@H]2[C@H](COc3ccc(NC(C)=O)cc3C(=O)N2C)O1	none (no result: HSF1 inhib, TROY NFkB inh, HSF-1 act, TWEAK-Fn14 inh, EBV LMP1 NFkB)
COc1ccc(C2Nc3ccccc3C(=O)N2Cc2ccco2)cc1CN1C(=O)c2ccccc2C1=O (stereo unspecified)	HSF-1 act 62.9!
Nc1nc(N)nc(-c2ccc(Cl)c(Cl)c2)n1	TWEAK-Fn14 inh 60 (no result: HSF1 inhib, HSF-1 act)
Cc1cc(SCc2ccc([N+](=O)[O-])cc2)nc(=O)[nH]1	HSF-1 act 69
NC1=NC(=O)/C(=C/c2cc(Br)c(O)c(Br)c2)S1	none
O=C(NCC[C@H]1CC[C@@H](NS(=O)(=O)Cc2ccccc2)[C@@H](CO)O1)C1CCC1	none (no result: HSF1 inhib, TROY NFkB inh, HSF-1 act, TWEAK-Fn14 inh, EBV LMP1 NFkB)
COc1ccccc1-c1cnc2c(c1)C(=O)N([C@@H](C)CO)C[C@@H](C)[C@H](CN(C)CC1CCOCC1)O2	none (no result: HSF1 inhib, TROY NFkB inh, HSF-1 act, TWEAK-Fn14 inh, EBV LMP1 NFkB)
C(=N\Nc1nc2ccccc2s1)/c1ccc2c(c1)OCO2	none (no result: LGR2 antag)
CCCCc1ccc(Nc2nc(CCC)cc(=O)[nH]2)cc1	none (no result: LGR2 antag)
